# Assay results: PubChem BioAssay AID651673 (Broad Institute, 2012)
# This is one part of the list. Active and inactive are the calls of the source.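 The calls were made as follows: active = signal drop giving an AC50 within twice the top valid tested concentration of each sample (actives reach about 35 µM in these data); inactive = activity opposite to expected, plus the rest.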
# Assay: DNA binding of candidate compounds, dose response, artefact control for RAD54 inhibitor project, biochemical, fluorescence polarization, cherry-pick (AID 651673);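 also: polarization loss reports compound binding to salmon sperm DNA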
# Conditions: Acridine orange-DNA displacement, 20 min; series mostly up to 35 µM
smiles,measurement,value
CN1CCN(c2cc(N3CCNCC3)ccc2[N+](=O)[O-])CC1,outcome,inactive
